Measurements taken from PubChem BioAssay AID624405 (Broad Institute, 2012).
Among all 1,900 compounds or so, about 250 (13%) were called active. Not shown: some 4% with an inconclusive outcome.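 The calls were made as follows: active = fitted curve reaches 40% rescue activity at or below the top valid dose, in every test run; inconclusive = test runs disagree, some active and some inactive; inactive = every run misses the threshold or moves the wrong way.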 The list is a sample of the results. Entries with a potency or affinity are not part of this list.

Experiment: suppressors of statin myotoxicity in myotubes, dose response, cell-based, C2C12 myotubes, ATP luminescence, cherry pick (AID 624405);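 also: myotubes are challenged with simvastatin at 10 µM to lower ATP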
Conditions: C2C12 myotubes + simvastatin, 48 h, scaled: DMSO wells 0, geranylgeraniol wells 100; series mostly up to 19.5 µM
In the case of `C[C@H](CO)N1C[C@H](C)[C@@H](CN(C)Cc2ccc(Cl)c(Cl)c2)Oc2ccc(NS(=O)(=O)c3ccc(Cl)cc3)cc2CC1=O`, the outcome is reported as “inactive”.
With `C[C@@H]1CN([C@H](C)CO)C(=O)Cc2cc(NS(=O)(=O)c3ccc(F)cc3)ccc2O[C@H]1CN(C)Cc1ccc(Cl)c(Cl)c1` the outcome was “inactive”.
With `C[C@@H]1CN([C@@H](C)CO)C(=O)Cc2cc(NS(=O)(=O)c3ccc(Cl)cc3)ccc2O[C@H]1CN(C)Cc1ccc(Cl)c(Cl)c1` the outcome was “inactive”.
For `C[C@@H]1CN([C@H](C)CO)C(=O)Cc2cc(NS(=O)(=O)c3ccc(F)cc3)ccc2O[C@@H]1CN(C)Cc1ccc(Cl)c(Cl)c1`, the outcome was “inactive”.
For `C[C@@H]1CN([C@H](C)CO)C(=O)Cc2cc(NS(=O)(=O)c3ccc(F)cc3)ccc2O[C@@H]1CN(C)Cc1ccc(C(F)(F)F)cc1`, the outcome was “inactive”.
For `C[C@@H]1CN([C@H](C)CO)C(=O)Cc2cc(NS(=O)(=O)c3ccc(F)cc3)ccc2O[C@H]1CN(C)Cc1ccc(C(F)(F)F)cc1`, the outcome was “inactive”.
For `CCCCc1ccc(S(=O)(=O)NCCc2ccncc2)cc1`, the outcome was “inactive”.
In the case of `C[C@H](CO)N1C[C@H](C)[C@H](CN(C)S(=O)(=O)c2ccc(F)cc2)Oc2ncc(C#Cc3cccc(F)c3)cc2C1=O`, the outcome is reported as “inactive”.
With `CCOC(=O)C1(C)NC(c2ccc(N(C)C)cc2)C2C(=O)N(c3ccc(OC)cc3)C(=O)C21` (centres undefined) the outcome was “inactive”.
For `C[C@@H]1CN([C@@H](C)CO)C(=O)c2cc(NS(C)(=O)=O)ccc2O[C@@H](C)CCCCO[C@@H]1CN(C)S(=O)(=O)c1ccc(Cl)cc1`, the outcome was “inactive”.
In the case of `CCOc1nc(Nc2ccc(F)cc2)nc(N2CCN(c3ccc(OC)cc3)CC2)n1`, the outcome is reported as “inactive”.
With `C[C@H]1CN([C@@H](C)CO)C(=O)c2cc(NC(=O)Nc3ccc4c(c3)OCO4)ccc2O[C@@H]1CN(C)C(=O)Nc1ccc(C(F)(F)F)cc1` the outcome was “inactive”.
With `O=C(CN(Cc1ccccc1C(F)(F)F)C(=O)CNC(=O)c1ccco1)NC1CCCC1` the outcome was “inactive”.
With `Cc1cc(Cl)c(S(=O)(=O)N2CC(C)OC(C)C2)cc1OCC(N)=O` (centres undefined) the outcome was “inactive”.
For `C[C@@H]1CN([C@@H](C)CO)C(=O)c2cc(NC(=O)CCC(F)(F)F)ccc2O[C@@H](C)CCCCO[C@@H]1CN(C)Cc1ccc(C(F)(F)F)cc1`, the outcome was “inactive”.
In the case of `Cc1ccc(C(=O)Nc2c(C(=O)N3CCOCC3)cnn2-c2ccccc2)cc1`, the outcome is reported as “inactive”.
With `Cc1cccc(NS(=O)(=O)c2ccc(-n3cccn3)cc2)c1C` the outcome was “inactive”.
In the case of `COc1ccc(NC(=O)CC2C(=O)NCCN2C(=O)c2ccc(Cl)cc2)cc1` (centres undefined), the outcome is reported as “inactive”.
For `C[C@H]1CN([C@@H](C)CO)C(=O)Cc2cc(NS(=O)(=O)c3cn(C)cn3)ccc2O[C@H]1CN(C)Cc1ccc(Cl)c(Cl)c1`, the outcome was “inactive”.
In the case of `C[C@H]1CN([C@@H](C)CO)S(=O)(=O)c2ccc(Br)cc2O[C@@H]1CN(C)S(=O)(=O)c1ccc(F)cc1`, the outcome is reported as “inactive”.
For `C[C@H]1CN([C@@H](C)CO)S(=O)(=O)c2ccc(C#Cc3ccccc3)cc2O[C@@H]1CN(C)C(=O)Cc1ccccn1`, the outcome was “inactive”.
For `COc1ccc(C#Cc2ccc3c(c2)O[C@H](CN(C)C(=O)Nc2cccc(OC)c2)[C@H](C)CN([C@@H](C)CO)S3(=O)=O)cc1`, the outcome was “inactive”.
In the case of `COc1ccc(C#Cc2ccc3c(c2)O[C@H](CN(C)C(=O)Nc2cccc(OC)c2)[C@H](C)CN([C@H](C)CO)S3(=O)=O)cc1`, the outcome is reported as “inactive”.
In the case of `C[C@H](CO)N1C[C@H](C)[C@@H](CN(C)S(=O)(=O)c2ccc(F)cc2)Oc2cc(Br)ccc2S1(=O)=O`, the outcome is reported as “inactive”.
In the case of `C[C@H](CO)N1C[C@H](C)[C@H](CN(C)C(=O)Nc2cc(F)ccc2F)Oc2cc(C#CC3CC3)ccc2S1(=O)=O`, the outcome is reported as “inactive”.
In the case of `O=c1oc2cc(OCc3ccc(F)cc3F)ccc2cc1-c1ccccn1`, the outcome is reported as “inactive”.
In the case of `CC(=O)C[C@@H](O)CC(=O)[C@@H]1OC(=O)CCCCCCc2ccccc21`, the outcome is reported as “inactive”.
In the case of `Cc1ccc(NS(=O)(=O)c2ccc(-c3ccc(=O)[nH]n3)o2)cc1Cl`, the outcome is reported as “inactive”.
For `Cc1noc(C)c1S(=O)(=O)Nc1ccc2c(c1)C(=O)N([C@@H](C)CO)C[C@H](C)[C@H](CN(C)S(=O)(=O)c1ccc(Cl)cc1)OCCCC[C@@H](C)O2`, the outcome was “inactive”.
With `O=C(CN1CCOCC1)N1CCN(c2nnc(-c3ccccc3)c3ccccc23)CC1` the outcome was “inactive”.
With `Nn1c(SCC(=O)Nc2ccc(S(=O)(=O)N3CCCC3)cc2)nnc1C(F)(F)F` the outcome was “inactive”.
With `CCn1c(SCC(=O)NCc2cccs2)nnc1-c1ccco1` the outcome was “inactive”.
In the case of `CCOC(=O)c1ccn(-c2nc(-c3ccco3)cc(C(F)(F)F)n2)n1`, the outcome is reported as “inactive”.
In the case of `Cc1occc1-c1nnc(SCC(=O)c2ccc(Cl)cc2)n1CC1CCCO1` (centres undefined), the outcome is reported as “inactive”.
For `O=C(CN1CCN(S(=O)(=O)c2ccc(Br)cc2)CC1)Nc1ccc2c(c1)OCCO2`, the outcome was “inactive”.
With `Cc1cc(Cl)c(S(=O)(=O)Nc2ccc3c(c2)OCO3)cc1OCC(N)=O` the outcome was “inactive”.
In the case of `C[C@@H]1CN([C@H](C)CO)C(=O)c2cccc(NC(=O)C3CCCCC3)c2O[C@@H]1CN(C)S(=O)(=O)c1ccc(Cl)cc1`, the outcome is reported as “inactive”.
In the case of `Cc1ccc(C2C(=O)N(C3CCC(C)CC3)CC(=O)N2C2CCCC2)cc1` (centres undefined), the outcome is reported as “inactive”.
For `COc1cc(OC)cc(-c2nc(N)n[nH]2)c1`, the outcome was “inactive”.
In the case of `O=C(Nc1cccc(NC(=O)c2ccccc2F)c1)c1ccccc1`, the outcome is reported as “inactive”.
In the case of `Cc1cccc(NC(=O)c2ccccc2C(=O)O)c1`, the outcome is reported as “inactive”.
With `C[C@H](CO)N1C[C@H](C)[C@@H](CN(C)C(=O)Nc2ccc(F)cc2)OCCCC[C@H](C)Oc2ccc(NC(=O)Cc3ccccc3)cc2C1=O` the outcome was “inactive”.
In the case of `Cc1cccc(OCC(=O)Nc2cc(C)on2)c1`, the outcome is reported as “inactive”.
For `Cc1cccc(-c2noc(Cc3ccc(Cl)cc3)n2)c1`, the outcome was “inactive”.
For `Cc1ccc2nc(-c3ccccc3Cl)cc(C(=O)Nc3cc(C)on3)c2c1`, the outcome was “inactive”.
For `Cc1cc(C)cc(NC(=O)c2ccc(CSc3nnc(C)s3)cc2)c1`, the outcome was “inactive”.
In the case of `COc1ccc(NC(=O)Nc2ccc3c(c2)C(=O)N([C@@H](C)CO)C[C@@H](C)[C@@H](CN(C)Cc2ccc(C(F)(F)F)cc2)OCCCC[C@H](C)O3)cc1`, the outcome is reported as “inactive”.
With `CCOc1ccc(-c2nc(CSCC(=O)NCCN3CCOCC3)c(C)o2)cc1` the outcome was “inactive”.
For `COc1ccc(NC(=O)Nc2cccc3c2O[C@@H](CN(C)C(=O)Nc2cccc4ccccc24)[C@H](C)CN([C@H](C)CO)C3=O)cc1`, the outcome was “inactive”.
For `Cn1ccnc1SCC(=O)Nc1ccccc1`, the outcome was “inactive”.
In the case of `Cc1cc(=O)[nH]c(Nc2c(C)n(C)n(-c3ccccc3)c2=O)n1`, the outcome is reported as “inactive”.
With `CCOC(=O)c1cnn(-c2ccccc2)c1-n1cccc1` the outcome was “inactive”.
For `O=C(Cc1cccs1)Nc1nnc(Cc2ccccc2)s1`, the outcome was “inactive”.
In the case of `CC(=O)O[C@@H]1[C@H]2[C@@H](C[C@@H](C)[C@@H]3C=CC(=O)[C@@]13C)OC(=O)[C@@H]2C`, the outcome is reported as “inactive”.
In the case of `COc1ccc(S(=O)(=O)NC(CC(=O)NCc2ccc3c(c2)OCO3)c2ccco2)cc1` (centres undefined), the outcome is reported as “inactive”.
In the case of `COc1ccc(S(=O)(=O)NCCC(=O)NCc2ccccc2)cc1`, the outcome is reported as “inactive”.
In the case of `O=C(Nc1ncn[nH]1)c1c(Cl)ccc(Cl)c1Cl`, the outcome is reported as “inactive”.
In the case of `CCCS(=O)(=O)N1CCCC(C(=O)NCCN2CCC(Cc3ccccc3)CC2)C1` (centres undefined), the outcome is reported as “inactive”.
For `CCOC(=O)CC(=O)CSc1ncc(C(=O)OCC)c(N)n1`, the outcome was “inactive”.
In the case of `CC(=O)N(C)c1ccc(NC(=O)Cc2cccc3ccccc23)cc1`, the outcome is reported as “inactive”.
In the case of `C[C@H]1CN([C@@H](C)CO)C(=O)c2cccc(NS(=O)(=O)c3ccc(Cl)cc3)c2O[C@H]1CN(C)Cc1ccc(-c2ccccc2)cc1`, the outcome is reported as “inactive”.
For `COc1ccc(OCC(O)CN2C(=O)NC(C)(C)C2=O)cc1` (centres undefined), the outcome was “inactive”.
With `CN(C)CCCNc1ncnc2c1cnn2Cc1ccccc1Cl` the outcome was “inactive”.
With `Cc1ccc(CC(=O)c2ccc(Cl)cc2)cc1` the outcome was “inactive”.
In the case of `CNC(=O)Cn1ncc2c(C)n(Cc3ccc(C)cc3)c(C)c2c1=O`, the outcome is reported as “inactive”.
With `COC(=O)c1cccc(OCC(O)Cn2ccnc2)c1` (centres undefined) the outcome was “inactive”.
For `C[C@H]1CN([C@@H](C)CO)C(=O)Cc2cc(NS(=O)(=O)c3ccc(F)cc3)ccc2O[C@@H]1CN(C)Cc1ccc2c(c1)OCO2`, the outcome was “inactive”.
For `C[C@H]1CN([C@@H](C)CO)C(=O)c2cccc(NC(=O)Nc3ccc4c(c3)OCO4)c2O[C@H]1CN(C)S(=O)(=O)c1ccc(Cl)cc1`, the outcome was “inactive”.
In the case of `C[C@@H]1CCCCO[C@@H](CN(C)CC2CCCCC2)[C@@H](C)CN([C@H](C)CO)C(=O)c2cc(NS(=O)(=O)c3ccc(F)cc3)ccc2O1`, the outcome is reported as “inactive”.
With `Cc1ccc(C(=O)NNC(=O)C2CCN(Cc3ccc(Cl)c(Cl)c3)CC2)cc1` the outcome was “inactive”.
For `COc1ccc(CN(C)C[C@H]2Oc3ccc(NS(=O)(=O)c4ccc(F)cc4)cc3CC(=O)N([C@H](C)CO)C[C@H]2C)cc1`, the outcome was “inactive”.
With `C[C@@H]1CN([C@H](C)CO)C(=O)Cc2cc(NS(=O)(=O)c3ccc(Cl)cc3)ccc2O[C@H]1CN(C)Cc1ccc2c(c1)OCO2` the outcome was “inactive”.
With `C[C@@H]1CN([C@H](C)CO)C(=O)Cc2cc(NS(=O)(=O)c3ccc(F)cc3)ccc2O[C@H]1CN(C)CC1CCCCC1` the outcome was “inactive”.
In the case of `C[C@@H]1CN([C@H](C)CO)C(=O)Cc2cc(NS(=O)(=O)c3ccc(Cl)cc3)ccc2O[C@@H]1CN(C)Cc1ccc(C(F)(F)F)cc1`, the outcome is reported as “inactive”.
In the case of `C[C@H](CO)N1C[C@H](C)[C@@H](CN(C)CC2CCCCC2)Oc2ccc(NS(=O)(=O)c3ccc(Cl)cc3)cc2CC1=O`, the outcome is reported as “inactive”.
For `COc1ccc(S(=O)(=O)Nc2ccc3c(c2)CC(=O)N([C@@H](C)CO)C[C@H](C)[C@@H](CN(C)Cc2ccccc2)O3)cc1`, the outcome was “inactive”.
For `COc1ccc(S(=O)(=O)Nc2ccc3c(c2)C(=O)N([C@H](C)CO)C[C@@H](C)[C@H](CN(C)S(=O)(=O)c2ccc(F)cc2)OCCCC[C@@H](C)O3)cc1`, the outcome was “inactive”.
For `CCn1c(CSc2nc3ccccc3[nH]2)n[nH]c1=S`, the outcome was “inactive”.
For `COc1ccc(S(=O)(=O)Nc2ccc3c(c2)CC(=O)N([C@@H](C)CO)C[C@@H](C)[C@H](CN(C)Cc2ccc(Oc4ccccc4)cc2)O3)cc1`, the outcome was “inactive”.
